Results as given in PubChem BioAssay AID1159580 (chemical genetic matrix, 2015).
Out of some 5,500 compounds screened, about 2,000 (36%) were called active. Inconclusive results (about 18%) are left out. Cut-off read from the data, not from the text of the source: active = normalized growth mostly below about 0.91 (no sharp cut-off); inconclusive = no clear call, values can overlap the other calls; inactive = mostly above about 0.92. The list shows a part of the results.

Assay: chemical genetic growth profiling, strain panel (AID 1159580);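 note: tested at 20 µM; growth read once vehicle control cultures reached saturation at 30 °C; 1 = growth at the plate median or of vehicle wells; lower values mean less growth of the strain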
Conditions: S. cerevisiae deletion strains, growth OD

Measured: normalized growth

CC(=O)Oc1cc2c(c(C)c1OC(C)=O)CC1OC13C2(C)CCC1(C)C2CC(C)(C(=O)O)CCC2(C)CCC13C (configuration not stated)
inactive: locus YAL021C, strain ccr4, active compounds read low 0.988 | locus YAL026C, strain drs2, active compounds read low 1.04 | locus YAL030W, strain snc1, active compounds read low 1.01 | locus YBL061C, strain skt5, active compounds read low 1.04 | locus YBR009C, strain hhf1, active compounds read low 1 | locus YBR021W, strain FUR4, active compounds read low 0.99 | locus YBR023C, strain chs3, active compounds read low 1.01 | locus YBR171W, strain sec66, active compounds read low 1.02 | locus YBR229C, strain ROT2, active compounds read low 1.01 | locus YBR231C, strain swc5, active compounds read low 1.04 | locus YBR279W, strain paf1, active compounds read low 1.02 | locus YCL011C, strain gbp2, active compounds read low 1.01 | locus YCL016C, strain dcc1, active compounds read low 1 | locus YCL029C, strain bik1, active compounds read low 1.03 | locus YCL069W, strain vba3, active compounds read low 1.03 | locus YCR088W, strain abp1, active compounds read low 1.01 | locus YDL005C, strain med2, active compounds read low 1.02 | locus YDL035C, strain GPR1, active compounds read low 0.993 | locus YDL040C, strain nat1, active compounds read low 1.02 | locus YDL074C, strain BRE1, active compounds read low 1.02 | locus YDL101C, strain DUN1, active compounds read low 1.01 | locus YDL185W, strain tfp1, active compounds read low 1.04 | locus YDL192W, strain arf1, active compounds read low 1.02 | locus YDR001C, strain nth1, active compounds read low 1.01 | locus YDR069C, strain doa4, active compounds read low 1.01 | locus YDR101C, strain arx1, active compounds read low 1.03 | locus YDR137W, strain rgp1, active compounds read low 1.02 | locus YDR159W, strain sac3, active compounds read low 1.05 | locus YDR162C, strain NBP2, active compounds read low 1 | locus YDR195W, strain ref2 1.02 | locus YDR297W, strain sur2, active compounds read low 1.02 | locus YDR318W, strain mcm21, active compounds read low 1.02 | locus YDR334W, strain swr1, active compounds read low 1.01 | locus YDR335W, strain msn5, active compounds read low 1.02 | locus YDR388W, active compounds read low 1.02 | locus YDR392W, strain spt3, active compounds read low 0.919 | locus YDR502C, strain sam2, active compounds read low 1.01 | locus YEL003W, strain gim4, active compounds read low 1.01 | locus YEL037C, strain rad23, active compounds read low 1.01 | locus YEL061C, strain CIN8 (second series), active compounds read low 1.02 | locus YEL061C, strain CIN8, active compounds read low 1.01 | locus YER015W, strain faa2, active compounds read low 1.02 | locus YER016W, strain bim1, active compounds read low 1.02 | locus YER110C, active compounds read low 1.03 | locus YER111C, strain swi4, active compounds read low 1 | locus YER155C, strain BEM2 (second series), active compounds read low 1.01 | locus YER155C, strain BEM2, active compounds read low 0.99 | locus YER167W, strain BCK2, active compounds read low 1.01 | locus YFR010W, strain ubp6, active compounds read low 1.03 | locus YGL078C, strain dbp3, active compounds read low 0.99 | locus YGL086W, strain mad1, active compounds read low 1.02 | locus YGL167C, strain pmr1, active compounds read low 1 | locus YGL173C, strain kem1, active compounds read low 1.02 | locus YGL227W, strain vid30, active compounds read low 1.02 | locus YGL240W, strain doc1, active compounds read low 1.02 | locus YGL248W, strain PDE1, active compounds read low 0.999 | locus YGL253W, strain hxk2, active compounds read low 1.03 | locus YGR135W, strain pre9, active compounds read low 1.03 | locus YGR252W, strain gcn5, active compounds read low 0.989 | locus YHR013C, strain ard1, active compounds read low 1.01 | locus YHR027C, strain rpn1, active compounds read low 1.01 | locus YHR030C, strain SLT2, active compounds read low 1.02 | locus YHR079C, strain IRE1 (second series), active compounds read low 1.04 | locus YHR094C, strain hxt1, active compounds read low 1.04 | locus YHR129C, strain ARP1, active compounds read low 1.01 | locus YHR142W, strain chs7, active compounds read low 1.01 | locus YHR200W, strain rpn10, active compounds read low 1.04 | locus YIL066C, strain RNR3, active compounds read low 0.998 | locus YIL073C, strain SPO22, active compounds read low 1.02 | locus YIL125W, strain kgd1, active compounds read low 1.01 | locus YIR030C, strain dcg1, active compounds read low 1.04 | locus YJL092W, strain hpr5, active compounds read low 1.02 | locus YJL095W, strain BCK1 (second series), active compounds read low 1.03 | locus YJL095W, strain BCK1, active compounds read low 0.998 | locus YJL115W, strain asf1, active compounds read low 1.01 | locus YJL129C, strain trk1, active compounds read low 1.02 | locus YJL134W, strain LCB3, active compounds read low 1.01 | locus YJL154C, strain vps35, active compounds read low 1.01 | locus YJL164C, strain tpk1, active compounds read low 0.989 | locus YJL166W, strain qcr8, active compounds read low 1.01 | locus YJL168C, strain set2, active compounds read low 1.03 | locus YJL187C, strain SWE1 (second series), active compounds read low 0.992 | locus YJR043C, strain POL32, active compounds read low 1 | locus YKL009W, strain mrt4, active compounds read low 0.927 | locus YKL068W, active compounds read low 1.03 | locus YKL085W, strain MDH1 (second series), active compounds read low 1 | locus YKL085W, strain MDH1, active compounds read low 1 | locus YKL160W, strain elf1, active compounds read low 1 | locus YKL190W, strain CNB1, active compounds read low 1 | locus YKR001C, strain vps1, active compounds read low 0.993 | locus YKR026C, strain gcn3, active compounds read low 1.02 | locus YKR091W, strain srl3, active compounds read low 1.01 | locus YLL001W, strain dnm1, active compounds read low 1.03 | locus YLL026W, active compounds read low 1.01 | locus YLL041C, strain sdh2, active compounds read low 1.01 | locus YLR027C, strain aat2, active compounds read low 1.01 | locus YLR039C, strain RIC1, active compounds read low 0.893 | locus YLR058C, strain SHM2, active compounds read low 1 | locus YLR102C, strain apc9, active compounds read low 1.03 | locus YLR221C, strain rsa3, active compounds read low 1.03 | locus YLR258W, strain gsy2, active compounds read low 1.02 | locus YLR262C, strain YPT6 (second series), active compounds read low 1.02 | locus YLR262C, strain YPT6, active compounds read low 0.853 | locus YLR268W, strain sec22, active compounds read low 1.04 | locus YLR320W, strain mms22, active compounds read low 1.03 | locus YLR330W, strain CHS5, active compounds read low 1.01 | locus YLR342W, strain FKS1 (second series), active compounds read low 1 | locus YLR342W, strain FKS1, active compounds read low 1.02 | locus YLR357W, strain rsc2, active compounds read low 1.01 | locus YLR370C, strain arc18, active compounds read low 1.01 | locus YLR371W, strain rom2, active compounds read low 1.05 | locus YLR384C, strain iki3, active compounds read low 1 | locus YLR418C, strain cdc73, active compounds read low 1 | locus YML016C, strain PPZ1, active compounds read low 1.01 | locus YML032C, strain rad52, active compounds read low 1.03 | locus YML120C, strain ndi1, active compounds read low 1.02 | locus YML124C, strain tub3, active compounds read low 1.02 | locus YMR058W, strain fet3, active compounds read low 1.03 | locus YMR078C, strain ctf18, active compounds read low 1.04 | locus YMR125W, strain sto1, active compounds read low 0.985 | locus YMR129W, active compounds read low 1.01 | locus YMR205C, strain PFK2, active compounds read low 0.988 | locus YMR223W, strain ubp8, active compounds read low 1.05 | locus YMR231W, strain pep5, active compounds read low 1.01 | locus YMR263W, strain SAP30, active compounds read low 1.01 | locus YMR307W, strain GAS1, active compounds read low 0.949 | locus YNL067W, strain RPL9B, active compounds read low 1 | locus YNL071W, strain lat1, active compounds read low 1.01 | locus YNL153C, strain GIM3, active compounds read low 1 | locus YNL209W, strain ssb2, active compounds read low 0.994 | locus YNL233W, strain BNI4, active compounds read low 1.02 | locus YNL248C, strain rpa49, active compounds read low 1.06 | locus YNL250W, strain rad50, active compounds read low 1.02 | locus YNL271C, strain bni1, active compounds read low 1.03 | locus YNL298W, strain CLA4, active compounds read low 0.994 | locus YNL307C, strain MCK1, active compounds read low 1.03 | locus YNL322C, strain KRE1 (second series), active compounds read low 0.994 | locus YNR049C, strain mso1, active compounds read low 1.04 | locus YNR052C, strain pop2, active compounds read low 1.01 | locus YOL006C, strain TOP1, active compounds read low 0.964 | locus YOL012C, strain htz1 1.11 | locus YOL147C, strain pex11, active compounds read low 1.04 | locus YOR001W, strain rrp6, active compounds read low 1.02 | locus YOR061W, strain CKA2, active compounds read low 1.02 | locus YOR069W, strain VPS5, active compounds read low 1.01 | locus YOR070C, strain gyp1, active compounds read low 1.04 | locus YOR080W, strain dia2, active compounds read low 1.02 | locus YOR083W, strain WHI5, active compounds read low 1.01 | locus YOR106W, strain vam3, active compounds read low 1.01 | locus YOR136W, strain idh2, active compounds read low 1.02 | locus YOR144C, strain elg1, active compounds read low 1.03 | locus YOR184W, strain ser1, active compounds read low 0.994 | locus YOR265W, strain rbl2, active compounds read low 1.01 | locus YOR270C, strain vph1, active compounds read low 1.05 | locus YOR290C, strain snf2, active compounds read low 0.994 | locus YOR316C, strain cot1, active compounds read low 1.03 | locus YPL051W, strain arl3, active compounds read low 1.02 | locus YPL055C, strain LGE1, active compounds read low 1.01 | locus YPL078C, strain atp4, active compounds read low 0.99 | locus YPL106C, strain sse1, active compounds read low 1.03 | locus YPL240C, strain hsp82, active compounds read low 1.01 | locus YPL241C, strain CIN2, active compounds read low 1 | locus YPR119W, strain clb2, active compounds read low 1.02 | locus YPR141C, strain kar3, active compounds read low 1.02 | locus YPR163C, strain tif3, active compounds read low 1.04 | locus YPR167C, strain met16, active compounds read low 1.02 | strain wtn01, active compounds read low 1.01
